# Data published in PubChem BioAssay (NCATS).
# Inconclusive results are not listed. The source made the active and inactive calls. The call rests on the fitted dose curve; in most records, active means well fitted curve in the direction sought with a large enough effect; inconclusive means small, poorly fitted or top-dose-only effect, or another doubt; inactive means no such curve, though single readings can be large; an effect the other way counts as inactive or inconclusive.
# Tested on: not listed separately
# Assay: Primary fluorescence-based thiol-reactive (MSTI) qHTS assay for identification of artifact compounds. (AID 1845221);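 further: thiol-reactive compounds lower the probe fluorescence signal; nearly all actives have a fitted effect of over 65% in size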
# Details: MSTI thiol-reactivity probe, 1 h; series mostly up to 53.8 µM
# Summary of the method: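 A multi-concentration qHTS design tested compounds against 4 uM MSTI, pH 7.4 phosphate-buffered saline. Plates were protected from light for 1 h at room temperature before imaging fluorescence.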
row,SMILES,outcome
1,O=c1[nH]c2ccccc2n1C1CCN(CCCC(c2ccc(F)cc2)c2ccc(F)cc2)CC1,inactive
2,CC(O)(CS(=O)(=O)c1ccc(F)cc1)C(=O)Nc1ccc(C#N)c(C(F)(F)F)c1 (centres undefined),inactive
3,C[C@@H]1O[C@@H](O[C@H]2C[C@@H](O)[C@]3(CO)[C@H]4[C@H](O)C[C@]5(C)[C@@H](C6=CC(=O)OC6)CC[C@]5(O)[C@@H]4CC[C@]3(O)C2)[C@H](O)[C@H](O)[C@H]1O,inactive

# Tested on: Nanoluciferase (engineered Oplophorus gracilirostris luciferase)
# Assay: Primary Nanoluciferase (NLuc) qHTS assay for identification of artifact compounds. (AID 1845222);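 further: NLuc secreted into diluted conditioned medium of S16 cells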
# Details: NLuc-conditioned medium, Nano-Glo luminescence, 5 min; series mostly up to 54.1 µM
# Summary of the method: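 qHTS format, against NLuc in S16 cell-conditioned medium. Nano-Glo substrate 1:100 was added after 15 min at room temperature. Luminescence was taken after a further 5 min.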
row,SMILES,outcome
1,O=c1[nH]c2ccccc2n1C1CCN(CCCC(c2ccc(F)cc2)c2ccc(F)cc2)CC1,inactive
2,CC(O)(CS(=O)(=O)c1ccc(F)cc1)C(=O)Nc1ccc(C#N)c(C(F)(F)F)c1 (centres undefined),inactive
3,C[C@@H]1O[C@@H](O[C@H]2C[C@@H](O)[C@]3(CO)[C@H]4[C@H](O)C[C@]5(C)[C@@H](C6=CC(=O)OC6)CC[C@]5(O)[C@@H]4CC[C@]3(O)C2)[C@H](O)[C@H](O)[C@H]1O,inactive

# Tested on: not listed separately
# Assay: Primary redox qHTS assay for identification of artifact compounds. (AID 1845223)
# Details: Amplex Red/HRP redox cycling with DTT, fluorescence; series mostly up to 53.8 µM
# Summary of the method: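 Amplex Red (25 uM) and HRP (250 mU/mL) in HBSS, with compounds for 15 min, then 250 uM DTT for 30 min, room temperature, dark. Fluorescence 525/598 nm read; normalized to DMSO and 10 uM DA3003; Hill fit.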
row,SMILES,outcome
1,O=c1[nH]c2ccccc2n1C1CCN(CCCC(c2ccc(F)cc2)c2ccc(F)cc2)CC1,inactive
2,CC(O)(CS(=O)(=O)c1ccc(F)cc1)C(=O)Nc1ccc(C#N)c(C(F)(F)F)c1 (centres undefined),inactive
3,C[C@@H]1O[C@@H](O[C@H]2C[C@@H](O)[C@]3(CO)[C@H]4[C@H](O)C[C@]5(C)[C@@H](C6=CC(=O)OC6)CC[C@]5(O)[C@@H]4CC[C@]3(O)C2)[C@H](O)[C@H](O)[C@H]1O,inactive
